tim23-1 inh = inhibits growth of tim23-1 mutant yeast; S. cerevisiae tim23-1 growth, BacTiter-Glo luminescence, 24 h; inhibition, % at 20 µM; 330,000 compounds, 1.3% hits; AID 463212;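 active = growth inhibition of the mutant yeast at or above 50%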;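 note: temperature-sensitive mutant grown at 25 °C; plate controls were DMSO-treated mutant yeast for no effect and medium wells lacking yeast for full effect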
TIM10 inh = growth inhibitors of TIM10 yeast strain | S. cerevisiae TIM10 strain growth, BacTiter-Glo luminescence, 24 h | inhibition, % at 10 µM | 330,000 compounds, 1.4% hits | AID 463195;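 active = inhibition of 40% or more at the single tested concentration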;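 note: wild-type TIM10 isogenic control strain grown at permissive 25 °C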
NALP3 yeast inh = blocks the NALP3 inflammasome reconstituted in yeast | AID 2825 | Yeast reconstituted NLRP3/ASC/caspase-1, beta-gal luminescence, 24 h | 330,000 compounds, 0.39% hits | inhibition, % at 10 µM;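 active = inhibition of 50% or more; inactive = inhibition below 50%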;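 note: plate controls were induced DMSO wells for no effect and uninduced yeast grown without galactose for full effect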
SKKanGAS inh = blocks kanamycin growth of S. pyogenes SKKanGAS strain; BacTiter-Glo, 6 h; inhibition, % at 7.5 µM; 300,000 compounds, 1.3% hits; AID 1662;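 active = mean replicate score, as percent of positive control median, at least 50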;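 note: strain carries kanamycin resistance gene driven by streptokinase promoter and grows in 40 µg/ml kanamycin; loss of luminescence reflects streptokinase promoter inhibition or plain growth inhibition; 0% = median of DMSO wells and 100% = positive control at its reference dose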
tim10-1 inh = inhibits growth of tim10-1 mutant yeast; inhibition, % at 20 µM; 330,000 compounds, 2.2% hits; S. cerevisiae tim10-1 ts strain growth, BacTiter-Glo, 24 h; AID 463190;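 active = inhibition of at least 40%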;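 note: mutant grown at 25 °C; 0% = DMSO wells with yeast and 100% = wells holding no yeast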
Numbers without * were called inactive; · = no result shown. Shown are actives, neighbours in structure and some others; about 4.6% of the full set was active somewhere.

SMILES	tim23-1 inh	TIM10 inh	NALP3 yeast inh	SKKanGAS inh	tim10-1 inh
CCCOc1ccc(/C(O)=C2/C(=O)C(=O)N(c3ccccn3)C2c2ccc(OC)cc2)cc1C (configuration not stated)	28.5	9.2	37.8	50.0*	30.2
C=C(C)CNC(=S)NNC(=O)CCn1c2ccc(Cl)cc2c2cc(Cl)ccc21	8.9	22.6	21.2	73.7*	22.0
COc1ccc2nc(-n3c(C)ccc3C)sc2c1	-2.0	-9.4	4.8	54.4*	5.5
O=C(O)c1cccc(COc2cccc3ccccc23)c1	21.0	18.8	25.0	2.4	25.9
CC(/C=C1\SC(=S)N(CCC(=O)Nc2cccc(C(=O)O)c2)C1=O)=C\c1ccccc1	24.5	11.0	8.8	111.7*	5.7
C/C(=N\NC(=O)c1c(Cl)c(C)nn1C)c1cccc(NC(=O)c2cccc(F)c2)c1	0.9	18.9	21.9	55.4*	3.4
CC(OC(=O)c1ccc(OCC2CCCO2)cc1)C(=O)N(C)Cc1ccccc1 (configuration not stated)	25.6	13.8	36.2	-1.5	27.5
CC1=C(C(=O)OCc2ccccc2)N2C(=O)[C@@H](NC(=O)COc3ccccc3)[C@H]2SC1	28.4	-7.7	-1.0	3.8	18.1
O=C(Nc1nc2ccccc2n1CCN1CCOCC1)c1ccc(COc2ccccc2Br)o1	38.5	25.0	10.2	49.7*	37.3
N#CC(c1ccc(Cl)nn1)c1c(F)cccc1Cl (configuration not stated)	-12.3	-9.2	1.0	-0.5	-11.5
CC(=O)NC(c1cc(Cl)c2cccnc2c1O)C(C)C (configuration not stated)	25.1	-21.7	22.4	·	22.7
CNC(=O)C(C#N)(Cc1cc(C(C)=O)ccc1OC)Cc1cc(C(C)=O)ccc1OC	1.0	14.1	2.1	0.5	-5.6
Cc1nn(Cc2c(Cl)cccc2Cl)c(C)c1N	4.2	-2.9	4.3	0.9	13.8
COc1ccc(S(=O)(=O)N(C)CC(=O)N2CCCC2)cc1OC	-1.2	2.2	-10.3	-0.2	-8.7
CCn1cc(C(=O)O)c(=O)c2cc(F)c(N3CCN(C(=S)Nc4ccc(OC)cc4)CC3)cc21	-3.2	5.2	9.5	67.7*	11.0
O=C(COc1ccccc1)NC1C(=O)N2C(C(=O)O)=C(Cl)CSC12 (configuration not stated)	1.0	-3.8	9.5	101.7*	-2.5
C(C#CCCCCCCCCC[n+]1ccccc1)#CCCCCCCCCC[n+]1ccccc1	·	·	·	62.1*	·
O=C(Nc1nnc(C2CC2)s1)c1cc(-c2ccccc2)nn1-c1ccccc1	39.1	21.7	14.7	73.5*	36.6
CC/C(=N/NC(=O)c1ccccc1O)c1c(C)[nH]n(-c2ccccc2)c1=O	10.5	-13.8	-7.3	95.4*	29.9
OCCN1CCN(CC(O)COc2ccc(C34CC5CC(CC(C5)C3)C4)cc2)CC1 (configuration not stated)	-14.8	2.8	15.5	19.0	0.2
CC(C)(C)[C@H]1COC(=O)[C@H](NC(=O)OCC2c3ccccc3-c3ccccc32)C/C=C\C[C@@H](CC(=O)N[C@@H](CO)Cc2ccccc2)C(=O)N1	16.7	6.4	-1.6	·	10.5
NNC(=O)c1nc[nH]c1C(=O)Nc1ccccc1	12.8	18.3	1.0	4.2	24.7
CC(Oc1ccc(Cl)cc1Cl)c1nc(-c2ccc(NC(=O)c3ccco3)cc2)no1 (configuration not stated)	7.9	27.1	12.5	54.0*	30.6
Cc1ccc(-n2c(O)c(/C=N/NC(=O)C3COc4ccccc4O3)c3ccccc3c2=O)cc1 (configuration not stated)	3.9	5.9	2.1	100.9*	8.0
COc1ccc(-c2c(C(F)(F)F)[nH]n3c(=O)cc(-c4ccccc4)nc23)cc1	-10.1	-0.4	13.8	56.0*	-6.1
SMILES	tim23-1 inh	TIM10 inh	NALP3 yeast inh	SKKanGAS inh	tim10-1 inh
C=CCn1c(SCc2cccc(C#N)c2)nnc1-c1ccccc1O	34.3	7.6	-6.2	-2.9	19.5
C/C(=N\Nc1cc(-c2ccccc2)nc(-c2ccccc2)n1)c1ccc(O)c(C)c1	22.0	12.7	15.9	97.9*	20.3
CNc1ccc(C(=O)N2CCN(S(=O)(=O)c3ccc4c(c3)OCCCO4)CC2)cc1[N+](=O)[O-]	26.7	10.7	28.3	-1.4	19.2
Clc1ccc(/C=N/NC(=Nc2ccccc2)c2ccccn2)c(Cl)c1	32.6	15.7	20.2	51.8*	36.2
Cc1[nH]n(-c2ccccc2)c(=O)c1/C=N\NC(=O)C1COc2ccccc2O1 (configuration not stated)	16.5	8.6	10.5	65.3*	5.6
COc1cc2c(cc1NC(=S)Nc1cccc3ccccc13)oc1ccccc12	13.3	6.5	15.1	11.6	14.8
CCCn1c(NC(=O)C2COc3ccccc3O2)nc2ccccc21 (configuration not stated)	-15.5	4.8	-2.9	96.9*	4.2
CCOC(=O)C1CCCN(C(=O)CCNS(=O)(=O)c2cc(Br)cnc2N)C1 (configuration not stated)	9.9	12.0	5.3	-4.5	26.9
CCc1nnc(NS(=O)(=O)c2ccc(NCc3cc(Cl)cc(Cl)c3O)cc2)s1	10.2	8.3	23.0	54.3*	-2.7
Cc1cc(NC(=O)COc2ccc3ccccc3c2Br)no1	3.1	-12.9	29.1	·	-25.0
CCOC(=O)c1ccc(CNC(=O)c2cc(COc3ccccc3SC)on2)o1	21.3	2.4	34.4	-4.7	18.3
Cc1cc(C)c2nc(-c3ccccn3)cc(C(=O)Nc3ccc(S(=O)(=O)Nc4onc(C)c4C)cc3)c2c1	13.7	-1.9	3.0	63.8*	7.0
CCCCNc1c(-c2ccc(-c3ccc(C(C)=O)cc3)c(OC)c2)nc2cnccn12	18.4	-3.4	6.3	63.8*	22.4
CCc1cccc(NC(=O)CCNS(=O)(=O)c2ccc3c(c2)oc(=O)n3C)c1	7.7	1.6	7.9	-4.3	6.7
COc1ccc(CNC(=O)COC(=O)CCN2C(=O)C3CC=CCC3C2=O)cc1OC (configuration not stated)	3.3	-9.9	8.3	·	0.5
O=c1c2c(n3nnnc3n1Cc1ccccc1)-c1ccccc1CC21CCCC1	4.7	20.1	-5.5	64.6*	11.2
N/C(=N\OC(=O)CCCOc1ccccc1)c1ccncc1	13.4	-3.0	5.5	6.5	10.8
O=[N+]([O-])c1cccc(-c2nnc(-c3ccccc3)o2)c1	-8.9	23.0	23.5	4.3	17.5
CN(C(=O)C1CCCN1S(=O)(=O)c1ccc(Cl)cc1)c1ccccc1 (configuration not stated)	27.9	13.7	5.0	·	25.6
C#CCOCCOCCOCCNc1nc(N2CCN(C(=O)[C@H](CCC(=O)O)n3cc([C@@H](N)CC(N)=O)nn3)CC2)nc(N2CCN(C(=O)[C@H](CCC(=O)O)n3cc([C@@H](N)CC(N)=O)nn3)CC2)n1	3.1	2.0	6.6	·	-0.4
Cc1sc2ncn(CC(=O)N3CCN(c4ccc(F)cc4)CC3)c(=O)c2c1S(=O)(=O)N1CCOCC1	5.4	9.1	19.9	-0.8	-12.0
CC1=NN(c2ccc([N+](=O)[O-])cc2)C(=O)/C1=C\N(C)C	35.2	13.3	18.4	55.7*	33.8
O=C(Nc1cc(Cl)ccc1N1CCCC1)C1=NN(c2ccccc2)C(=O)CC1	9.9	7.6	16.9	-2.2	21.9
CCc1cc(C(=O)Cc2ccc(F)cc2)c(O)cc1O	35.9	22.9	-11.9	-3.2	25.4
CC(C)(C)Nc1nc(NN)nc(NC(C)(C)C)n1	25.1	21.3	3.8	87.0*	23.3
